Inconclusive results are not listed. Activity calls are given as the source filed them. Unless noted, calls come from the whole dose curve; as a rule, active = well fitted curve in the direction sought with a large enough effect; inconclusive = small, poorly fitted or top-dose-only effect, or another doubt; inactive = no such curve, though single readings can be large; an effect the other way counts as inactive or inconclusive.
What was measured:
[1] = S16 Schwann cell PMP22 intronic element firefly luciferase assay (AID 624032);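 note: plate controls were DMSO for no effect and PTC124 positive control mean for full effect; nearly all actives have a fitted effect of over 30% in size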
Procedure, shortened: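 Luciferase reporter of PMP22 intronic-element expression in stably transfected S16 rat Schwann cells, read by ONE-Glo luminescence after 24 h compound exposure at 37 C. Activity scaled between DMSO (0%) and positive-control PTC124; concentration-effect curves quality-classified.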

CP194 = test: qHTS profiling for inhibitors of Plasmodium falciparum proliferation (AID 504749); note: nearly all actives have a fitted effect of over 60% in size; note: potency is the fitted concentration of half-maximal effect; conditions: P. falciparum in erythrocytes, SYBR Green DNA, 72 h; series mostly up to 12.8 µM
Procedure, shortened: (§1)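 Infected RBCs, 0.3% parasitemia/2.5% Hct final; cpd 72 h, 37 C, 5% CO2; lysis buffer with saponin/triton/SYBR Green I, o/n RT dark; FI 485/535; norm. to artemisinin (0.29 uM) and DMSO.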

CP211 = test: as above; conditions: P. falciparum in erythrocytes, SYBR Green DNA, 72 h; series mostly up to 12.8 µM
Procedure, shortened: as §1

CP215 = test: as above; conditions: P. falciparum in erythrocytes, SYBR Green DNA, 72 h; series mostly up to 12.8 µM
Procedure, shortened: as §1

CP237 = test: as above; conditions: P. falciparum in erythrocytes, SYBR Green DNA, 72 h; series mostly up to 12.8 µM
Procedure, shortened: as §1

CP260 = test: as above; conditions: P. falciparum in erythrocytes, SYBR Green DNA, 72 h; series mostly up to 12.8 µM
Procedure, shortened: as §1

CP269 = test: as above; conditions: P. falciparum in erythrocytes, SYBR Green DNA, 72 h; series mostly up to 12.8 µM
Procedure, shortened: as §1

CP291 = test: as above; conditions: P. falciparum in erythrocytes, SYBR Green DNA, 72 h; series mostly up to 12.8 µM
Procedure, shortened: as §1

CP315 = test: as above; conditions: P. falciparum in erythrocytes, SYBR Green DNA, 72 h; series mostly up to 12.8 µM
Procedure, shortened: as §1

CP335 = test: as above; conditions: P. falciparum in erythrocytes, SYBR Green DNA, 72 h; series mostly up to 12.8 µM
Procedure, shortened: as §1

DFO2036 = test: as above; conditions: P. falciparum in erythrocytes, SYBR Green DNA, 72 h; series mostly up to 12.8 µM
Procedure, shortened: as §1

GB4 = test: as above; conditions: P. falciparum in erythrocytes, SYBR Green DNA, 72 h; series mostly up to 12.8 µM
Procedure, shortened: as §1

P94_40 = test: as above; conditions: P. falciparum in erythrocytes, SYBR Green DNA, 72 h; series mostly up to 12.8 µM
Procedure, shortened: as §1

PC26 = test: as above; conditions: P. falciparum in erythrocytes, SYBR Green DNA, 72 h; series mostly up to 12.8 µM
Procedure, shortened: as §1

[2] = biological target: Cytochrome P450 2C9 (Homo sapiens) (UniProt P11712); test: qHTS Assay for Inhibitors and Substrates of Cytochrome P450 2C9 (AID 883); note: nearly all actives have a fitted effect of over 60% in size; note: potency is the fitted concentration of half-maximal effect
Sequence of Cytochrome P450 2C9 (Homo sapiens) (P11712 whole entry, looked up): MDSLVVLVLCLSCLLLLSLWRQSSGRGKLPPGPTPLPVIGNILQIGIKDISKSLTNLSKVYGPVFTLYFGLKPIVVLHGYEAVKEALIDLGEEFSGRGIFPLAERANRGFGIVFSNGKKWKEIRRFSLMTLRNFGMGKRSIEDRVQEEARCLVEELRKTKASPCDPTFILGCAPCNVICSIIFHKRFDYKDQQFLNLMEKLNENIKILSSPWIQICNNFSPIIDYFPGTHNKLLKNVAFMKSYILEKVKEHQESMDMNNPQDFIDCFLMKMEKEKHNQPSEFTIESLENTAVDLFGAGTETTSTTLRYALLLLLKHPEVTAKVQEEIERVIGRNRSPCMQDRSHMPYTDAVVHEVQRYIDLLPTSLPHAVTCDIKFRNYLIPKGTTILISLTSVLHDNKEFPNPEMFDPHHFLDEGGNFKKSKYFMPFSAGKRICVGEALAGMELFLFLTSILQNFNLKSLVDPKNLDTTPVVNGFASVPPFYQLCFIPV
Procedure, shortened: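 Luminescent read-out of deoxyluciferin hydroxylation, normalized to 57uM sulphaphenazole (AC100). Reaction: 10nM enzyme, 100uM Luciferin-H (equal to KM), 25mM KPO4, 10 min compound preincubation, then 60 min with NADPH regeneration, both at 37C.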

[3] = biological target: Cytochrome P450 3A4 (Homo sapiens) (UniProt P08684); test: qHTS Assay for Inhibitors and Substrates of Cytochrome P450 3A4 (AID 884); note: nearly all actives have a fitted effect of over 50% in size; note: potency is the fitted concentration of half-maximal effect
Sequence of Cytochrome P450 3A4 (Homo sapiens) (P08684 whole entry, looked up): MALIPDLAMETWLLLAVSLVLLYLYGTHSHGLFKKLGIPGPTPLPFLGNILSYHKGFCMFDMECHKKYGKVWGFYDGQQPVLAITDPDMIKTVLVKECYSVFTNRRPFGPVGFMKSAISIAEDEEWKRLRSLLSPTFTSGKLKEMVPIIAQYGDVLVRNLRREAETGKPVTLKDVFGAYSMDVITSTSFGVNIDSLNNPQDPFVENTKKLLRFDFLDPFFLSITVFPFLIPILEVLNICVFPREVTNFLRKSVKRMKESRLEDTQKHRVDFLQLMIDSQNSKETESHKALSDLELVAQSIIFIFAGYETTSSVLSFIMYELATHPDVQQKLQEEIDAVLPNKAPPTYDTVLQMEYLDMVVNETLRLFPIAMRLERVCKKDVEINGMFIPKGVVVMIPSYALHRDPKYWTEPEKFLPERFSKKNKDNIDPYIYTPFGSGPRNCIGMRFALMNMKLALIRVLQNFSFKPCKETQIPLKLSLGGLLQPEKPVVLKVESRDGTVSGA
Procedure, shortened: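 20 nM human CYP3A4 with 25 uM Luciferin-PPXE (at KM) in 200 mM KPO4, preincubated 10 min with compound; NADPH regeneration started a 60 min RT reaction. Luciferin detected by luminescence, normalized to 57 uM ketoconazole as full inhibition.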

[4] = biological target: Cytochrome P450 3A4 (Homo sapiens) (UniProt P08684); test: qHTS Assay for Activators of Cytochrome P450 3A4 (AID 885); note: nearly all actives have a fitted effect of over 65% in size
Procedure, shortened: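 20nM CYP3A4 + 25uM Luciferin-PPXE (=KM), 200mM KPO4; cpd 10 min RT; NADPH regen, 60 min RT; stop w/ detection buffer, 20 min; luminescence. Normalized to 57 uM ketoconazole.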

[5] = biological target: Cytochrome P450 2D6 (Homo sapiens) (UniProt P10635); test: qHTS Assay for Inhibitors and Substrates of Cytochrome P450 2D6 (AID 891); note: nearly all actives have a fitted effect of over 60% in size; note: potency is the fitted concentration of half-maximal effect
Sequence of Cytochrome P450 2D6 (Homo sapiens) (P10635 whole entry, looked up): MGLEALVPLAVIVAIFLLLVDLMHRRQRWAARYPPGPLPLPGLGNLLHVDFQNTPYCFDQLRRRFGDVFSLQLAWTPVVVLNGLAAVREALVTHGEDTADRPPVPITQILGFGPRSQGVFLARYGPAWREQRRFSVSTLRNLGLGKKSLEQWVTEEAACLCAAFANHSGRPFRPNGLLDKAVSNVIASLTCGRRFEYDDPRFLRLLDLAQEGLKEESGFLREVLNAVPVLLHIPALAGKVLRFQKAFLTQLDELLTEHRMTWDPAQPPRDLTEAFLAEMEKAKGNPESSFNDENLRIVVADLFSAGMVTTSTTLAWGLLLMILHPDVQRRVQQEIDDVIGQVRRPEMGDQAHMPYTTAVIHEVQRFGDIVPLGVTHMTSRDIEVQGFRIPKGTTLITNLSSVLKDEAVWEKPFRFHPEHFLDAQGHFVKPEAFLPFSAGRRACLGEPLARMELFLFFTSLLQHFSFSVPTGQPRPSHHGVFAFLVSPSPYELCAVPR
Procedure, shortened: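 Human CYP2D6 (5 nM) with 30 uM Luciferin-ME EGE (at Km) in 100 mM KPO4, compound preincubated 10 min, then NADPH regeneration system for 60 min at room temperature. Luciferin read by luminescence; normalized to 1.43 uM quinidine.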

[6] = biological target: ATP-dependent 6-phosphofructokinase (Trypanosoma brucei brucei) (UniProt O15648); test: qHTS Assay to Find Inhibitors of T. brucei phosphofructokinase: hit validation (AID 492961);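 note: luminescence reports ADP formed as PFK phosphorylates fructose-6-phosphate with ATP; % is set by controls: 0 for no effect and ±100 for the full control effect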
Sequence of ATP-dependent 6-phosphofructokinase (Trypanosoma brucei brucei) (O15648 whole entry, looked up): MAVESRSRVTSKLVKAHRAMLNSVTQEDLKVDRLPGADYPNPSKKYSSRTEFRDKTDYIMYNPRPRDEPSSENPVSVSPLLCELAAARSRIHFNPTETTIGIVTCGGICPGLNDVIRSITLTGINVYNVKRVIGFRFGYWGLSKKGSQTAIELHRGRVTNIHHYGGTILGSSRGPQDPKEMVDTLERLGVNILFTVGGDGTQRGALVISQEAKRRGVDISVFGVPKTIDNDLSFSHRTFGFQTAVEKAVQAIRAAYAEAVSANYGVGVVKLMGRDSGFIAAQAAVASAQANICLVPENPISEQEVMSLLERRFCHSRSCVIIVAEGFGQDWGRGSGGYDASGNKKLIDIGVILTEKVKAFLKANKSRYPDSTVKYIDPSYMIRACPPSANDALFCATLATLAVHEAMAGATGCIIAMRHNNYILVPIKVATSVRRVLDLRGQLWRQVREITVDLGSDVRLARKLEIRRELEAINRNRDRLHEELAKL
Procedure, shortened: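 ADP-Glo luminescence read-out of ADP formed by 1.25 nM PFK from 0.1 mM ATP and 0.5 mM F6P (TEA pH 8.0, 45 min, RT). Compounds titrated; activity normalized to no-enzyme and full-enzyme controls.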

[7] = qHTS Assay for Identification of Small Molecule Agonists for Hypoxia Response Element Signaling Pathway (AID 914; active = well fitted activation curve with a large enough effect in the signal ratio, with a control signal flat, not every such curve was filed as active; the % refers to the signal ratio; note: % of control where 0% means no effect); conditions: ME-180 (cervical carcinoma) HRE-bla reporter, beta-lactamase ratio, CoCl2, 17 h; activation: stronger effect = higher value
Procedure, shortened: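 Compounds in a titration series were added to ME-180 reporter cells alongside an EC50 level of CoCl2. After 17 hours, beta-lactamase activity was read as the 460nm/530nm emission ratio of CCF4, giving AC50 values.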

NCc1ccccc1CC(=O)N[C@@H]1C(=O)N2C(C(=O)O)=C(CSc3nnnn3CC(=O)O)CS[C@@H]12
inactive: Potency [1] | Potency (CP194) | Potency (CP211) | Potency (CP215) | Potency (CP237) | Potency (CP260) | Potency (CP269) | Potency (CP291) | Potency (CP315) | Potency (CP335) | Potency (DFO2036) | Potency (GB4) | Potency (P94_40) | Potency (PC26)

COc1ccc2c3c([nH]c2c1)[C@@H]1C[C@@H]2[C@@H](C[C@H](O)[C@H](OC)[C@H]2C(=O)O)CN1CC3
inactive: Potency [2]

CN(C)c1ccc(-c2nccc(NCc3ccccc3)n2)cc1
inactive: Potency [4]
active: Potency [3] 7.94 µM | Potency [5] 3.16 µM

COc1ccc(CNc2ncncc2-c2ccccc2CN(C)C)c(OC)c1
active: Potency [3] 0.398 µM | Potency [5] 2.51 µM

O=C(c1cc(C(F)(F)F)cc(C(F)(F)F)c1)N1CCC[C@@]2(CCN(c3ccccn3)C2)C1
active: Potency [3] 3.98 µM
inactive: Potency [4]

C[C@H]1CC[C@@H]2[C@@H](C)[C@H]3[C@H](C[C@H]4[C@@H]5CC=C6C[C@@H](O[C@]7(O[C@H]8O[C@@H](C)[C@@H](O)[C@@H](O)[C@@H]8O)C[C@@H](O[C@@H]8O[C@H](CO)[C@@H](O)[C@H](O)[C@@H]8O)[C@@H](O)[C@H](CO)O7)CC[C@]6(C)[C@H]5CC[C@@]34C)N2C1
inactive: Potency [2] | Potency [3] | Potency [5]

CN(C/C=C\c1ccccc1)Cc1cccc2ccccc12
active: Potency [5] 0.251 µM
inactive: outcome [6] | Potency (CP215) | Potency (CP237) | Potency (CP260) | Potency (CP269) | Potency (CP315) | Potency (CP335) | Potency (DFO2036) | Potency (P94_40) | Potency (PC26)

CN1CCN([C@@H](c2ccccc2)c2ccc(Cl)cc2)CC1
active: Potency [5] 2 µM
inactive: Potency [1] | Potency (CP211) | Potency (CP237) | Potency (CP260) | Potency (CP269) | Potency (CP315)

COc1cc2nc(N3CCN(C(=O)[C@@H]4COc5ccccc5O4)CC3)nc(N)c2cc1OC
inactive: Potency [1] | Potency (CP215) | Potency (CP315)

Clc1ccc([C@H](Cn2ccnc2)OCc2csc3c(Cl)cccc23)c(Cl)c1
inactive: Potency [4]
active: Potency [2] 0.316 µM | Potency [3] 0.794 µM | Potency [5] 5.01 µM | Potency (CP237) 3.16 µM | Potency (GB4) 5.1 µM | Potency (P94_40) 3.55 µM | Potency (PC26) 6.42 µM

CC(C)NC[C@H]1CCc2cc(CO)c([N+](=O)[O-])cc2N1
inactive: outcome [6] | Potency [1] | Potency (CP194) | Potency (CP215) | Potency (CP237) | Potency (CP260) | Potency (CP269) | Potency (CP291) | Potency (CP315) | Potency (CP335) | Potency (DFO2036) | Potency (GB4) | Potency (P94_40) | Potency (PC26)

CN(C)CCOC(=O)[C@@H](c1ccccc1)C1(O)CCCC1
inactive: outcome [6] | Potency [1] | Potency (CP194) | Potency (CP211) | Potency (CP215) | Potency (CP269) | Potency (CP291) | Potency (CP315) | Potency (CP335) | Potency (DFO2036) | Potency (P94_40)
active: Potency (CP237) 8.91 µM

C[C@@H]1[C@H]2CC[C@@H]3[C@@H]4CC=C5C[C@@H](N(C)C)CC[C@]5(C)[C@@H]4CC[C@@]32CN1C
inactive: activation [7] 23.8%

CC(=O)O[C@]1(C(C)=O)CC[C@@H]2[C@@H]3C=C(C)C4=CC(=O)CC[C@@]4(C)[C@H]3CC[C@]21C
inactive: Potency [3] | outcome [6] | Potency (CP194) | Potency (CP211) | Potency (CP215) | Potency (CP237) | Potency (CP260) | Potency (CP269) | Potency (CP291) | Potency (CP315) | Potency (CP335) | Potency (DFO2036) | Potency (GB4) | Potency (P94_40)

CC[C@@H]1OC(=O)[C@H](C)[C@H](O[C@@H]2C[C@](C)(OC)[C@H](O)[C@H](C)O2)[C@H](C)[C@H](O[C@@H]2O[C@@H](C)C[C@@H](N(C)C)[C@@H]2O)[C@](C)(O)C[C@H](C)C(=O)[C@H](C)[C@H](O)[C@]1(C)O
inactive: Potency [4]

OCCN1CCN(CCC=C2c3ccccc3Sc3ccc(Cl)cc32)CC1
inactive: Potency [4] | outcome [6] | Potency [1]
active: Potency (GB4) 4.05 µM

c1ccc2c3c([nH]c2c1)[C@@H]1[C@H]2CC[C@H]([C@H]4CCCN[C@H]42)N1CC3
active: Potency [5] 7.94 µM

Cc1c(C)c2c(c(C)c1O)CC[C@@](C)(C(=O)O)O2
inactive: Potency [4]

CCC(=O)O[C@@]1(C(=O)SCF)[C@@H](C)C[C@H]2[C@@H]3C[C@@H](F)C4=CC(=O)C=C[C@@]4(C)[C@]3(F)[C@@H](O)C[C@]21C
inactive: Potency [1] | Potency (CP194) | Potency (CP211) | Potency (CP215) | Potency (CP291) | Potency (CP315)

C=CCSC[C@@H]1Nc2cc(Cl)c(S(N)(=O)=O)cc2S(=O)(=O)N1
inactive: Potency [2]

CN1CCC2(CC1)CCN(C(=O)c1ccncc1)CC2
inactive: activation [7] 7.12%

c1ccc2c(c1)CCCc1cc(NCCN3CCOCC3)nnc1-2
inactive: Potency [4]

CN1CCCN([C@@H](c2ccccc2)c2ccc(Cl)cc2)CC1
active: Potency [5] 0.251 µM

NC(=O)N/N=C\c1ccc([N+](=O)[O-])o1
inactive: Potency [4]

C[C@H](C(=O)O)c1cccc(Oc2ccccc2)c1
inactive: outcome [6] | Potency [1] | Potency (CP194) | Potency (CP211) | Potency (CP215) | Potency (CP237) | Potency (CP260) | Potency (CP269) | Potency (CP291) | Potency (CP315) | Potency (CP335) | Potency (DFO2036) | Potency (GB4) | Potency (P94_40) | Potency (PC26)

C=CCN1C(=CCO)[C@H]2C[C@H]3[C@@H]1CC[C@@]31c3ccccc3N3C=C4[C@@H]5N(/C=C/2[C@H]31)c1ccccc1[C@]51CC[C@H]2[C@H]1C[C@@H]4/C(=C/CO)N2CC=C
inactive: outcome [6] | Potency [1] | Potency (CP194) | Potency (CP211) | Potency (CP215) | Potency (CP237) | Potency (CP260) | Potency (CP269) | Potency (CP291) | Potency (CP315) | Potency (DFO2036) | Potency (GB4) | Potency (P94_40) | Potency (PC26)

From PubChem BioAssay (NCATS)
